Screening data from PubChem.
Cardio protect – cardioprotection against H2O2-induced cell death, primary screen, uHTS, H9c2 cells, ATPLite luminescence; H9c2 cardiomyocytes, H2O2 injury protection, 2 h; protection from H2O2 cell death, % at 20 µM; 360,000 compounds, 0.63% hits; AID 588492, 2011;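 active = compounds giving at least 50% protection of heart cells from peroxide-induced death in the single-dose screen, raw or plate-pattern-corrected value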
TAG inh – inhibitors of triacylglycerol accumulation, primary screen, cell-based, uHTS, fluorescence, H9c2; H9c2 cells, Nile Red lipid (TAG) fluorescence; cells loaded with 200 µM oleic acid; inhibition, % at 12.5 µM; 230,000 compounds, 0.66% hits; AID 651582, 2012;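 active = pattern-corrected inhibition of lipid staining of at least 50% with the nuclear-stain viability signal not falling by more than 50%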
A3A deaminase – APOBEC3A ssDNA deaminase inhibitors, primary screen, selectivity assay for APOBEC3G inhibitor project, biochemical, FAM/TAMRA oligo cleavage fluorescence | 330,000 compounds, 0.41% hits | inhibition, % at 20 µM | recombinant A3A, FAM/TAMRA ssDNA deamination fluorescence | DNA dC->dU-editing enzyme APOBEC-3A (Homo sapiens), P31941 | AID 493011, 2011;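 active = at least 40% inhibition at 20 µM here, with at most 30% in a related deaminase screen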
Target sequence (P31941 whole entry, looked up): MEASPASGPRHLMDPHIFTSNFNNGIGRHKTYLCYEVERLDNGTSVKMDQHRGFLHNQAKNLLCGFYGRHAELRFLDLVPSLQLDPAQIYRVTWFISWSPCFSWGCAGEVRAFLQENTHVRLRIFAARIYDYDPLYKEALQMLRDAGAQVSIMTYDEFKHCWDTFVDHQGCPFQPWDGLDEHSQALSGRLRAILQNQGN
PfGluPho inh – PfG6PD enzyme inhibitors, primary screen, biochemical, fluorescence intensity, uHTS; PfGluPho enzyme, NADPH resazurin-diaphorase fluorescence; inhibition, % at 20 µM; 350,000 compounds, 0.78% hits; AID 504690, 2011;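 active = inhibition reaching at least a set limit at 20 µM in the primary screen, cut at about 59% in these data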
NadD inh – inhibitors of S. aureus NadD, primary screen, biochemical, colorimetric, uHTS | purified NadD enzyme, colorimetric absorbance read-out | 360,000 compounds, 0.78% hits | inhibition, % at 20 µM | Nicotinate-nucleotide adenylyltransferase NadD (Staphylococcus aureus N315) | AID 602399, 2012; in the data active = inhibition above about 26%
APOBEC3G inh – APOBEC3G DNA deaminase inhibitors, primary screen, biochemical, fluorescence, single-stranded DNA substrate, uHTS; DNA dC->dU-editing enzyme APOBEC-3G (Homo sapiens), Q9HC16; recombinant A3G, ssDNA deamination FAM/TAMRA fluorescence; inhibition, % at 20 µM; 330,000 compounds, 0.28% hits;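 active = inhibition of at least 40% at 20 µM, with no more than 30% in the related APOBEC3A deaminase screen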
APOBEC3A confirm – APOBEC3A deaminase inhibitors, retest, confirmation, selectivity assay for APOBEC3G inhibitor project, biochemical, single concentration, fluorescence readout. AID 493151, 2011. shares compounds with A3A deaminase. recombinant A3A, ssDNA deaminase UDG fluorescence assay. inhibition, % at 20 µM. 1,400 compounds, 63% hits;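 active = inhibition reaching a set limit, 80% of the first screen's cutoff, at 20 µM in any replicate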
UDG ctr A3A – E. coli UDG inhibitors, confirmation, counter-screen for APOBEC3A inhibitor project, biochemical, single concentration, fluorescence, FAM/TAMRA oligo; shares compounds with A3A deaminase; UDG counterscreen, FAM/TAMRA uracil oligo fluorescence; inhibition, % at 20 µM; 1,000 tested, under 10 active; AID 504714, 2011; call rule not given here
A3G conf – APOBEC3G deaminase inhibitor retest, confirmation, biochemical, fluorescence, single-stranded DNA substrate, single concentration; shares compounds with APOBEC3G inh; 890 compounds, 72% hits; AID 493152, 2011; recombinant A3G ssDNA deaminase, UDG/FAM-TAMRA fluorescence; inhibition, % at 20 µM;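 active = inhibition reaching a set limit in any replicate at 20 µM, the limit being 80% of the first screen's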
UDG ctr A3G – E. coli UDG inhibitors, confirmation, counter-screen for APOBEC3G inhibitor project, biochemical, single concentration, fluorescence, FAM/TAMRA oligo; shares compounds with APOBEC3G inh; UDG counterscreen; inhibition, % at 20 µM; 710 tested, under 10 active;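 active = compounds giving 40% or more inhibition at 20 µM in any one of the three replicates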;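 also: inhibitors lower the FAM signal released by uracil excision and alkaline cleavage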
Target sequence (P12295 whole entry, looked up): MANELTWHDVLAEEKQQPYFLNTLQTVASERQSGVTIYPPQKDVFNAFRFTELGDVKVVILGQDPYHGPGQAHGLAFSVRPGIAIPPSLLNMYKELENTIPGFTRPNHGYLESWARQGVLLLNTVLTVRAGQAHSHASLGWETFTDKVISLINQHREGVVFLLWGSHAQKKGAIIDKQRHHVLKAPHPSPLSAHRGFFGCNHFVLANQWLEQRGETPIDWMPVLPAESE
NadD inh conf – inhibitors of S. aureus NadD, confirmation, biochemical, colorimetric, single concentration; AID 624309, 2012; inhibition, % at 20 µM; 2,000 compounds, 13% hits; purified S. aureus NadD, colorimetric enzyme assay; shares compounds with NadD inh; in the data active = inhibition mostly above about 42%, no sharp cut-off; inactive = mostly below about 42%
H9c2 TAG conf – triacylglycerol accumulation inhibitors, retest, confirmation, cell-based, single concentration, Nile Red fluorescence, H9c2 | shares compounds with TAG inh | H9c2 lipid accumulation; cells loaded with 200 µM oleic acid | inhibition, % at 12.5 µM | 990 compounds, 71% hits;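 active = mean inhibition across replicates of 40% or more; inactive = mean inhibition below 40%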
Large screens that a line does not name were inactive (follow-up assays come after a bar, where shown). Sampled rows, rich in hits. Any-hit rate of the full collection: about 2.9%.

O=C1CN(S(=O)(=O)c2cc(Br)ccc2Br)CCN1	none
CCCC(=O)Nc1ccc2nc(SCC(=O)Nc3ccc(N4CCOCC4)c(Cl)c3)sc2c1	TAG inh 51, A3A deaminase 63 | APOBEC3A confirm 46 | UDG ctr A3A inactive | H9c2 TAG conf inactive
O=C(CN1C(=O)c2ccc(Br)cc2C1=O)NCC1CCCO1 (stereo not drawn)	none
Cc1ccc(NC(=S)c2ccc3ccccc3n2)c(C)c1	APOBEC3G inh 46 (no result: TAG inh) | A3G conf 22 | UDG ctr A3G inactive
CCC(=O)NC(=S)NNC(=O)c1ccccc1[N+](=O)[O-]	APOBEC3G inh 61.3 | A3G conf inactive | UDG ctr A3G inactive
CCn1nc(C)c(CNC(=O)C2CCC(=O)N(CCc3ccc(Cl)cc3)C2)c1C (stereo not drawn)	APOBEC3G inh 44 (no result: TAG inh) | A3G conf inactive
CCCOC(=O)Nc1nc2ccccc2o1	none
COC(=O)C1=C(C)N(Cc2ccccc2)C(=NCc2cc(OC)c(OC)c(OC)c2)N[C@H]1c1ccc(Br)cc1	TAG inh 62, A3A deaminase 46 | APOBEC3A confirm 60 | UDG ctr A3A inactive | H9c2 TAG conf 62
COc1ccc2c(c1)cc(C(=O)N[C@@H](CCSC)C(=O)N1CCC(C(=O)O)CC1)n2C	none (no result: TAG inh)
O=C1c2ccccc2C(=O)N1CCSc1n[nH]c(=S)s1	APOBEC3G inh 54 | A3G conf active | UDG ctr A3G inactive
COc1ccccc1NS(=O)(=O)c1cc(N)ccc1N1CCCCC1	APOBEC3G inh 49 | A3G conf 62 | UDG ctr A3G inactive
O=C(CN(Cc1ccc(F)cc1)S(=O)(=O)c1ccccc1)N1CCCCC1	APOBEC3G inh 81 (no result: TAG inh) | A3G conf inactive | UDG ctr A3G inactive
COc1ccc(NC(=O)NNC(=O)C(C)Oc2ccc3ccccc3c2)cc1OC (stereo not drawn)	none (no result: TAG inh)
Cc1ccc(C(=O)N/C(=C/c2cccnc2)C(=O)N2CCCCCC2)cc1	none
COc1ccc(NC(=S)c2ccc3ccccc3n2)cc1	APOBEC3G inh 62 (no result: TAG inh) | A3G conf 62 | UDG ctr A3G inactive
CCC(C)N1CCC2(CC1)N=c1c(c3c4c5c(C)c(O)c3c(O)c1=NC(=O)C(C)=CC=C[C@H](C)[C@H](O)[C@@H](C)[C@@H](O)[C@@H](C)[C@H](OC(C)=O)[C@H](C)[C@@H](OC)C=CO[C@@](C)(O5)C4=O)N2 (stereo partly drawn)	none
Cc1ccccc1C(=O)NNC(=S)NC(=O)COc1ccccc1	APOBEC3G inh 44 (no result: TAG inh) | A3G conf 64 | UDG ctr A3G inactive
O=C(NC1CCCCC1)c1cc(S(=O)(=O)N2CCN(c3ccccc3)CC2)ccc1Cl	none
CCN1CCN(C(=S)c2ccc(Br)cc2)CC1	none (no result: TAG inh)
CN(C)/C=C1\C(=O)ON=C1c1ccccc1	none
CCn1c(CSc2nc3ccccc3s2)n[nH]c1=S	APOBEC3G inh 47 (no result: TAG inh) | A3G conf 59 | UDG ctr A3G inactive
CC1(C)Oc2ccc3ccc(=O)oc3c2C(/C=N/O)C1=O (stereo not drawn)	none (no result: TAG inh)
O=C(c1cc(-c2ccc(Cl)cc2)n(-c2ccc(Cl)c(Cl)c2)n1)N1CCOCC1	none
COc1cc(/C=N/N2C(=O)CSC2=S)ccc1O	none
C=CCn1c(CSc2nc3ccccc3s2)n[nH]c1=S	APOBEC3G inh 45 | A3G conf 75 | UDG ctr A3G inactive
Cc1ccc(C(=O)NNC(=S)NC(=O)COc2ccccc2)cc1	APOBEC3G inh 53 (no result: TAG inh) | A3G conf 50 | UDG ctr A3G inactive
Cc1nnc(SCC(=O)Nc2ccc3c(c2)OCCO3)n1N	none (no result: TAG inh)
O=C(Nc1nnc(COc2ccc(Cl)cc2)s1)C1CCCO1 (stereo not drawn)	APOBEC3G inh 45 | A3G conf 21 | UDG ctr A3G inactive
O=C(NC(=S)NNC(=O)c1ccccc1[N+](=O)[O-])c1ccccc1	APOBEC3G inh 45.8 (no result: TAG inh) | A3G conf 31.0 | UDG ctr A3G inactive
CCn1c(-c2ccc(Cl)cc2)n[nH]c1=S	APOBEC3G inh 53.8 | A3G conf 80.1 | UDG ctr A3G inactive
COc1ccc2nccnc2c1[N+](=O)[O-]	none
C=CCN(c1ccccc1)S(=O)(=O)c1ccc2c(c1)NC(=O)C(C)C(=O)N2 (stereo not drawn)	none
CSc1ccc(S(=O)(=O)NCC(=O)OC(C)C(=O)NCc2ccccc2)cc1[N+](=O)[O-] (stereo not drawn)	none
CCN(CC)CCNc1ccc(CO)c2oc3ccccc3c(=O)c12	none (no result: A3A deaminase, APOBEC3G inh)
CCc1nc2c(OCc3ccc(OC(F)F)cc3)cccn2c1N(C)C(=O)c1cccs1	none (no result: A3A deaminase, PfGluPho inh, APOBEC3G inh)
CCN(C(=O)COC(=O)c1ccc(=O)n(Cc2ccccc2)n1)C1CCCCC1	none
CCc1cc(-c2n[nH]c(=S)n2CC)cs1	APOBEC3G inh 52 (no result: TAG inh) | A3G conf 83 | UDG ctr A3G inactive
COc1ccc(CNC(=O)COC(=O)c2ccc(F)c(S(=O)(=O)N3CCCCC3)c2)cc1OC	none
Cc1cc(C)cc(N(C(=O)c2csnn2)C(C(=O)NC(C)(C)C)c2cccs2)c1 (stereo not drawn)	A3A deaminase 68 (no result: TAG inh) | APOBEC3A confirm inactive | UDG ctr A3A inactive
